The values that follow come from PubChem BioAssay (EPA / NIEHS).

Molecules are shown by their SMILES. Calls of active or inactive are those of the source. How the source made its calls: active means hit-call score of the fitted dose curve at least 0.9, where 1 is the maximum; inactive means score below 0.9.

Common to all, as to details: mRNA level, 48 h; actives raise or lower the signal
Read-out in test [1]: growth arrest and DNA damage 45 (GADD45A), GADD45A (gene 1647)
The experiment in a line: LTEA_HepaRG_GADD45A: Life Technologies and Expression Analysis (LTEA) Assay for growth arrest and DNA damage 45 (GADD45A) using HepaRG (AID 2283458). The method in brief:
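Eight-point concentration-response in HepaRG cells: 48 h chemical exposure, 0.5% DMSO vehicle, top dose 100 uM. Normalized qRT-PCR mRNA readout with bidirectional fitting relative to DMSO.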

Read-out in test [2]: Forkhead box O3 (FOXO3), FOXO3 (gene 2309)
In words: LTEA_HepaRG_FOXO3: Life Technologies and Expression Analysis (LTEA) Assay for Forkhead box O3 (FOXO3) using HepaRG (AID 2283459). The method in brief:
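qRT-PCR readout of FOXO3 transcript, normalized to three housekeeping genes (ACTB, GAPDH, POLR2A); gain or loss fitted against 0.5% DMSO vehicle. HepaRG cells, 48 h chemical exposure, 8-point half-log series, top 100 uM.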

Read-out in test [3]: ABC Transporter (ABCB1), ABCB1 (gene 5243)
The experiment in a line: LTEA_HepaRG_ABCB1: Life Technologies and Expression Analysis (LTEA) Assay for ABC Transporter (ABCB1) using HepaRG (AID 2283460). The method in brief:
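HepaRG, 48 h exposure, 8-pt half-log series from 100 uM, 0.5% DMSO vehicle, duplicates. Readout: ABCB1 transcript by Fluidigm TaqMan qRT-PCR, housekeeping-normalized; bidirectional curve fit vs DMSO baseline.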

Read-out in test [4]: growth arrest and DNA damage 45 (GADD45B), GADD45B (gene 4616)
In words: LTEA_HepaRG_GADD45B: Life Technologies and Expression Analysis (LTEA) Assay for growth arrest and DNA damage 45 (GADD45B) using HepaRG (AID 2283461). The gist of the method:
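HepaRG, ~100,000 cells/well, 48 h plating; serum-free induction medium; cpd 100 uM top, half-log x8, 0.5% DMSO, duplicate, 48 h; lysis in RLT, RNA isolation, qRT-PCR; norm ACTB/GAPDH/POLR2A; bidirectional fit vs DMSO.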

Read-out in test [5]: ABC Transporter (ABCC3), ABCC3 (gene 8714)
The experiment in a line: LTEA_HepaRG_ABCC3: Life Technologies and Expression Analysis (LTEA) Assay for ABC Transporter (ABCC3) using HepaRG (AID 2283462). The gist of the method:
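Human HepaRG, 48 h dosing, 8-pt half-log series from 100 uM, 0.5% DMSO vehicle, duplicates. ABCC3 mRNA by TaqMan qRT-PCR, housekeeping-normalized; bidirectional curve fit vs DMSO.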

Read-out in test [6]: ABC Transporter (ABCB11), ABCB11 (gene 8647)
The experiment in a line: LTEA_HepaRG_ABCB11: Life Technologies and Expression Analysis (LTEA) Assay for ABC Transporter (ABCB11) using HepaRG (AID 2283463). The gist of the method: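 HepaRG, 48 h exposure, 8-pt half-log CRC top 100 uM, 0.5% DMSO vehicle, duplicates. Readout: TaqMan qRT-PCR of ABCB11 mRNA, housekeeping-normalized (ACTB/GAPDH/POLR2A). Bidirectional fit vs DMSO baseline.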

Read-out in test [7]: ABC Transporter (ABCC2), ABCC2 (gene 1244)
The experiment in a line: LTEA_HepaRG_ABCC2: Life Technologies and Expression Analysis (LTEA) Assay for ABC Transporter (ABCC2) using HepaRG (AID 2283464). The gist of the method: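 HepaRG, 48 h post-plating; serum-free induction medium; cpd 8-pt, 100 uM top, half-log, 0.5% DMSO, duplicate, 48 h. Readout: ABCC2 mRNA by qRT-PCR, norm. ACTB/GAPDH/POLR2A. Bidirectional fit vs DMSO baseline.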

Read-out in test [8]: ATP-citrate lyase (ACLY), ACLY (gene 47)
In words: LTEA_HepaRG_ACLY: Life Technologies and Expression Analysis (LTEA) Assay for ATP-citrate lyase (ACLY) using HepaRG (AID 2283466). The method in brief: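 qRT-PCR readout of ACLY transcript after 48 h chemical treatment of HepaRG cells; expression normalized to three housekeeping genes. Eight-point half-log series, highest 100 uM, 0.5% DMSO vehicle. Gain or loss fitted against DMSO baseline.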

Read-out in test [9]: Peroxisomal acyl-coenzyme A oxidase 1 (ACOX1) gene, ACOX1 (gene 51)
The experiment in a line: LTEA_HepaRG_ACOX1: Life Technologies and Expression Analysis (LTEA) Assay for Peroxisomal acyl-coenzyme A oxidase 1 (ACOX1) gene using HepaRG (AID 2283467). The method in brief: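 HepaRG, 48 h chemical exposure, 8-pt half-log series from 100 uM top, 0.5% DMSO vehicle, duplicates. Readout: ACOX1 mRNA by Fluidigm qRT-PCR, housekeeping-normalized; bidirectional fit vs DMSO baseline.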

Read-out in test [10]: Alkaline Phosphatase, Placental (ALPP) gene, ALPP (gene 250)
The experiment in a line: LTEA_HepaRG_ALPP: Life Technologies and Expression Analysis (LTEA) Assay for Alkaline Phosphatase, Placental (ALPP) gene using HepaRG (AID 2283468).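 On AC50: differentiated human HepaRG liver cells in serum-free induction medium.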 The method in brief:
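HepaRG, 48 h plating then 48 h dosing, serum-free induction medium, 0.5% DMSO. 8 conc, half-log, max 100 uM, duplicates. Endpoint: ALPP transcript by qRT-PCR, housekeeping-normalized; gain or loss fitted vs DMSO.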

Read-out in test [11]: Bcl-2 (BAD) gene, BAD (gene 572)
The experiment in a line: LTEA_HepaRG_BAD: Life Technologies and Expression Analysis (LTEA) Assay for Bcl-2 (BAD) gene using HepaRG (AID 2283469). The method in brief:
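HepaRG, 48 h exposure, 8-pt half-log curve from 100 uM in 0.5% DMSO, duplicates. Readout: TaqMan qRT-PCR for BAD mRNA, housekeeping-normalised (ACTB/GAPDH/POLR2A); gain or loss fitted against DMSO baseline.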

Read-out in test [12]: Bcl-2 (BAX) gene, BAX (gene 581)
The experiment in a line: LTEA_HepaRG_BAX: Life Technologies and Expression Analysis (LTEA) Assay for Bcl-2 (BAX) gene using HepaRG (AID 2283470). The gist of the method:
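Human HepaRG cells treated in duplicate for 48 h across eight concentrations (max 100 uM, 0.5% DMSO); BAX expression measured by qRT-PCR.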

Read-out in test [13]: adenosine kinase (ADK) gene, ADK (gene 132)
The experiment in a line: LTEA_HepaRG_ADK: Life Technologies and Expression Analysis (LTEA) Assay for adenosine kinase (ADK) gene using HepaRG (AID 2283471). The method in brief:
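ADK expression quantified by qRT-PCR, normalised to three housekeeping genes, after 48 h exposure of HepaRG cells to eight concentrations (top 100 uM, half-log steps, duplicate, 0.5% DMSO). Up- or down-regulation fitted relative to vehicle.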

Read-out in test [14]: Alpha-fetoprotein (AFP) gene, AFP (gene 174)
The experiment in a line: LTEA_HepaRG_AFP: Life Technologies and Expression Analysis (LTEA) Assay for Alpha-fetoprotein (AFP) gene using HepaRG (AID 2283472). The method in brief:
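Measures AFP mRNA change in HepaRG after 48 h chemical exposure (8 half-log concentrations, highest 100 uM, 0.5% DMSO). Fold change relative to DMSO, fitted in both directions.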

Read-out in the next test: BCL2L11 (gene 10018)
In words: LTEA_HepaRG_BCL2L11: Life Technologies and Expression Analysis (LTEA) Assay for Bcl-2 (BCL2L11) gene using HepaRG (AID 2283473). The gist of the method: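 Read-out is BCL2L11 transcript level by qRT-PCR, normalized to three housekeeping genes and fitted bidirectionally against 0.5% DMSO vehicle. HepaRG cells received chemicals for 48 h in serum-free induction medium, 100 uM down in half-log dilutions.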

Read-out in test [15]: Apolipoprotein A-V (APOA5) gene, APOA5 (gene 116519)
In words: LTEA_HepaRG_APOA5: Life Technologies and Expression Analysis (LTEA) Assay for Apolipoprotein A-V (APOA5) gene using HepaRG (AID 2283474). The gist of the method: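 Readout is APOA5 transcript level by qRT-PCR on Fluidigm dynamic arrays, normalized to three housekeeping genes. HepaRG cultures received chemicals for 48 h at up to 100 uM (half-log steps, 0.5% DMSO), with gain or loss scored relative to DMSO.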

Read-out in test [16]: Apoptosis regulator Bcl-2 (Homo sapiens) (UniProt P10415)
In words: LTEA_HepaRG_BCL2: Life Technologies and Expression Analysis (LTEA) Assay for Bcl-2 gene using HepaRG (AID 2283475). The method in brief: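 Each chemical was tested in duplicate on HepaRG cultures held in serum-free induction medium for 48 h, highest concentration 100 uM with half-log dilutions. Transcript levels came from multiplexed qRT-PCR, normalised to housekeeping genes; activity was scored in either direction relative to DMSO.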

Read-out in test [17]: Bcl-2 (BID) gene, BID (gene 637)
In words: LTEA_HepaRG_BID: Life Technologies and Expression Analysis (LTEA) Assay for Bcl-2 (BID) gene using HepaRG (AID 2283476). The method in brief:
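Assay used HepaRG hepatic cells treated 48 h in serum-free medium with half-log dilutions from 100 uM. Endpoint: BID mRNA, qRT-PCR, normalized to ACTB/GAPDH/POLR2A.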

Read-out in a further test: Caspase-3 (Homo sapiens) (UniProt P42574)
The experiment in a line: LTEA_HepaRG_CASP3: Life Technologies and Expression Analysis (LTEA) Assay for cysteine-aspartic acid protease (CASP3) using HepaRG (AID 2283477). The method in brief: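 Read-out is CASP3 mRNA level by TaqMan qRT-PCR in human HepaRG cells after 48 h chemical exposure. Eight half-log concentrations topping at 100 uM were tested in 0.5% DMSO; gain or loss was fitted relative to DMSO.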

Sequence of Caspase-3 (Homo sapiens) (P42574 whole entry, looked up): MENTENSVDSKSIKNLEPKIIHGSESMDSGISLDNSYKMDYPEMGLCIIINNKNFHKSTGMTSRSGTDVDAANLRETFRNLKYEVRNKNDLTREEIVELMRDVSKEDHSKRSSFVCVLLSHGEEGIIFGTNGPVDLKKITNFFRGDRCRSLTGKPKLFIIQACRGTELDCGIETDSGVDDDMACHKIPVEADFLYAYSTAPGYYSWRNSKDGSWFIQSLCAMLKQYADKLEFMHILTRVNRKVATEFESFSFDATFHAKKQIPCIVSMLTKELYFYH
Sequence of Apoptosis regulator Bcl-2 (Homo sapiens) (P10415 whole entry, looked up): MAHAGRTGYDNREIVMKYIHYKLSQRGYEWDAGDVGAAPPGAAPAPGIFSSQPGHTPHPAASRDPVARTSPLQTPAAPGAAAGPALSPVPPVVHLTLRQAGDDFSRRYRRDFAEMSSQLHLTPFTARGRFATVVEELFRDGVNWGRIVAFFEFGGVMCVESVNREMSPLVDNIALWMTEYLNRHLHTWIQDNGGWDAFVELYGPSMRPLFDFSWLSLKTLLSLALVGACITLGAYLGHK

For `CCCCN1C(=O)[C@@H]([C@H](O)C2CCCCC2)NC(=O)C12CCN(Cc1ccc(Oc3ccc(C(=O)O)cc3)cc1)CC2`, the compound was classed as inactive in [1], in test [12] and in test [17]. Also, the AC50 – broadly, the concentration at which the activity in the assay is half-maximal – in test [2] is 4.14 µM (active); in test [3], 2.24 µM (active); in test [4], 21.5 µM (active); in [5] it was 4.37 µM (active); in test [6] it was 0.849 µM (active); in test [7], 2.88 µM (active). Also, the AC50 in [8] was 0.672 µM (active); in test [9], 2.79 µM (active); in test [10], 7.87 µM (active); in test [11], 3.81 µM (active); in test [13], 1.01 µM (active); in test [14], 3 µM (active). The AC50 with BCL2L11 (gene 10018) is 4.66 µM (active); in [15] it was 3.04 µM (active); in test [16] it was 12.7 µM (active); with Caspase-3 (Homo sapiens), 2.23 µM (active).

For `O=C(O)[C@H](O)[C@@H](O)C(=O)O`, the outcome in [1], in test [2], in [3], in [4], in test [5] and in test [6] was inactive. In addition, the compound was called inactive in test [7], in test [8], in test [9], in test [10], in test [11] and in test [12]. For the same compound, the call (in test [13]; in test [14]; with BCL2L11 (gene 10018); in test [15]; in [16]; in [17]) was inactive. The compound was called inactive with Caspase-3 (Homo sapiens).

For the compound `OC(CCl)CCl`, the result in test [1], in [2], in [3], in test [4], in test [5] and in test [6] was inactive. Also, the compound was called inactive in test [7], in test [9], in test [10], in test [11], in [12] and in test [13]. Moreover, the result (in test [14]; in the test with BCL2L11 (gene 10018); in test [15]; in [16]; in test [17]) was inactive.

As to `Cn1cc[nH]c1=S`, the compound was called inactive in test [1], in [2], in test [3], in test [4], in test [5] and in [6]. The result in test [7], in test [9], in test [10], in [11], in test [12] and in test [13] was inactive. The compound was classed as inactive (in test [14]; with BCL2L11 (gene 10018); in [15]; in test [16]; in test [17]; with Caspase-3 (Homo sapiens)).

`CCOC(N)=O`: the compound was called inactive in [1], in [2], in test [3], in [4], in [5] and in test [6]. The outcome in test [7], in [8], in test [9], in test [10], in test [11] and in test [12] was inactive. For the same compound, the compound was called inactive (in test [13]; in test [14]; with BCL2L11 (gene 10018); in test [15]; in test [16]; in [17]). Also, the result with Caspase-3 (Homo sapiens) was inactive.
